Data as given in PubChem BioAssay (NCATS).
Results filed as inconclusive are left out. Where a call stands in place of a potency, no number is given. Calls of active or inactive are those of the source. Calls follow the shape of the full dose curve.

How the values were obtained:
[1] = Primary qHTS for Huh7 cytotoxicity: counterscreen for inhibitors of MERS-S pseudotyped particle cell entry (AID 1479147); conditions: outcome: dose series up to 57.1 µM unless noted
[2] = Primary qHTS for inhibitors of MERS-S pseudo-typed particle cell entry (AID 1479149); conditions: outcome: dose series up to 57.1 µM unless noted; also: nearly all actives have a fitted effect of over 60% in size
[3] = Primary qHTS for Vero E6 cytotoxicity: counterscreen for inhibitors of SARS-S pseudo-typed particle cell entry (AID 1479150); conditions: outcome: dose series up to 57.1 µM unless noted
[4] = Cytotoxicity counterscreen for inhibitors of SARS-CoV-2 cell entry (AID 1645845); conditions: outcome: dose series up to 57.1 µM unless noted; also: nearly all actives have a fitted effect of over 50% in size
Summary of the method: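 48 h compound treatment (after 1 h preincubation), HEK293-ACE2 cells, 37 C/5% CO2; ATP luminescence endpoint; normalized to cell wells and media blanks.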

[5] = Primary qHTS to identify inhibitors of SARS-CoV-2 cell entry (AID 1645846); conditions: SARS-CoV-2 pseudovirus cell entry assay, luminescence; activity change, negative = inhibition: at 57.1 µM (top of the series) unless noted; also: nearly all actives have a fitted effect of over 45% in size
Summary of the method: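 HEK293 cells stably expressing human ACE2, pre-treated 1 h with compound, then infected with MLV particles pseudotyped with Wuhan-Hu-1 spike (C-terminal 19-aa truncation). Luciferase luminescence after 48 h at 37 °C, normalised to spike PP and bald PP.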

SMILES: Cc1cccc(C)c1N(CCCc1cccnc1)C(=O)C(C)N (stereo not given)
- Potency [1]: inactive
- Potency [2]: inactive
- Potency [3]: inactive
- Potency [4]: inactive
- activity change, negative = inhibition [5]: -18.9%
